Shown are actives, neighbours in structure and some others; about 1.4% of the full set was active somewhere.
RN4220 kill = S. aureus RN4220 growth inhibition; OD600, 16 h; inhibition, % (concentration not given with the values); 330,000 tested, 0.33% active; in the data active means inhibition above about 85%;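 further: plate controls were untreated cells for no effect and reference antibiotic for full effect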
ugtP null kill = compounds lethal to S. aureus RN4220 ugtP deletion mutant | growth inhibition, % (concentration not given with the values) | AID 1259309 | 330,000 tested, 0.54% active | OD600 growth, 16 h; in the data active means growth inhibition above about 68%;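 further: plate controls were untreated wells for no effect and antibiotic for full effect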
Y pestis TopoI = blocks Yersinia pestis topoisomerase I activity; Y. pestis Topo-I cleavage product accumulation, plate reader; activity, % at 10 µM; 360,000 tested, 0.064% active; AID 504884; in the data active means activity above about 50%, passing the limit was not always enough
PrP UTR inh = suppresses PrP 5' UTR mRNA reporter expression | AID 488862 | cell-based PrP 5' UTR mRNA reporter, plate reader | inhibition, % (test concentration not listed) | 340,000 tested, 0.35% active; in the data active means inhibition above about 52%; further: 0 = median of the neutral control wells
PfHsp40 rescue = rescue of PfHsp40-mediated yeast toxicity. AID 504582. 340,000 tested, 0.68% active. growth rescue, % at 12.5 µM. S. cerevisiae expressing PfHsp40, growth rescue, ATP luminescence; in the data active means growth rescue above about 28%, passing the limit was not always enough;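 further: yeast W303a lacking pdr1 and pdr3 grown in galactose medium; growth measured after three days at 30 °C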
BJeLR lethal = kills HRASV12-expressing BJeLR cells; BJeLR (HRASV12) viability, CellTiter-Glo ATP luminescence, 48 h; inhibition, % (concentration not given with the values); 300,000 tested, 0.17% active; AID 1554; in the data active means inhibition above about 50%
Starred values were filed as active, the others as inactive; nt = no result shown.

SMILES	RN4220 kill	ugtP null kill	Y pestis TopoI	PrP UTR inh	PfHsp40 rescue	BJeLR lethal
CCCCC(CNC)NCC(NCCCCC1CCCCC1)C(C)C (stereo not drawn)	1	4	nt	nt	nt	nt
COc1ccccc1N(C(=O)CCl)c1cn(C(C)=O)c2ccccc12	4	19	2	-27	0	65*
Cc1nc(SCc2nc3ccc(Br)cc3[nH]2)c2oc3ccccc3c2n1	-4	25	17	-28	7	nt
Cc1c(N/N=C(\C#N)C(=O)c2ccc(Cl)cc2)c(=O)n(-c2ccccc2)n1C	44	1	7	22	99*	13
O=C(NCc1cccnc1)c1cc2ccccc2oc1=O	1	2	4	-15	1	6
COc1cc(OC)cc(C(=O)/C=C2\Sc3ccccc3N2C)c1	3	-7	4	-9	-1	-13
CN(C)C1(CN=Cc2cc(Cl)cc([N+](=O)[O-])c2O)CCCCC1	6	8	-10	-18	42*	-6
CCn1nc(/C=C/c2ccccc2)nc2c(=O)n(C)c(=O)nc1-2	98*	99*	1	-43	276*	-4
Cc1cccc(Nc2nc(-c3sc(C)nc3C)cs2)c1	-7	90*	6	-45	1	-3
Nc1nc(-c2ccccc2)c(-c2ccc([N+](=O)[O-])cc2)s1	-8	4	-10	-9	233*	-7
Cc1cc(C(=O)NN=Cc2sc(N3CCOCC3)nc2-c2ccccc2)c(C)o1	94*	95*	nt	nt	nt	nt
Cc1nc2cc(C(=O)NCc3ccc4c(c3)OCO4)ccc2n1-c1ccc(Br)cc1	-16	96*	30	-15	9	9
COc1ccc(CN(C(CO)CC(C)C)S(=O)(=O)N(Cc2ccccc2)C(CO)CC(C)C)cc1 (stereo not drawn)	2	-4	nt	nt	nt	nt
CCOC(=O)C1C2COc3ccc(Br)cc3C2N2C(=O)c3ccc(F)cc3NC(=O)[C@@]12C (stereo partly drawn)	0	-2	nt	nt	nt	nt
COC(=O)N=Cc1c(NCc2ccccc2)nc2c(C)cccn2c1=O	8	-14	nt	nt	nt	nt
CCn1c(=O)c(C(=O)Nc2ccccc2)c(O)c2ccccc21	-5	6	-4	-23	1	-2
O=C1NC(Cc2ccccc2)CO1 (stereo not drawn)	2	-9	nt	nt	nt	nt
CN(C)CCCNc1c2ccccc2nc2ccccc12	4	-11	-35	nt	1	69*
Cc1ccc(NC(=O)c2cccc(S(=O)(=O)N(C)C3CCCCC3)c2)nc1	-2	-11	4	-25	50*	-8
C=C(C)COc1ccc(-c2[nH]ncc2-c2ccc(Br)cc2)c(O)c1	-12	80	1	-21	309*	25
Cc1ccc(SCCNC(=O)c2ccc(C)c([N+](=O)[O-])c2)cc1	-6	-8	2	-12	48*	-1
Oc1ccc(Cl)cc1C1=NNC(c2cccs2)C1 (stereo not drawn)	96*	99*	-3	-28	0	2
Nc1nc(Cl)cc(N2CCC(c3cc(-c4ccc(Cl)cc4)n[nH]3)CC2)n1	28	94*	11	-8	5	7
O=C(O)c1cccc2c1C(=O)c1ccc(Cl)cc1S2(=O)=O	nt	nt	4	-19	0	nt
CCOC(=O)C1C2COc3ccccc3C2N2C(=O)c3cc(Br)ccc3NC(=O)[C@@]12C (stereo partly drawn)	1	0	nt	nt	nt	nt
SMILES	RN4220 kill	ugtP null kill	Y pestis TopoI	PrP UTR inh	PfHsp40 rescue	BJeLR lethal
CCOC(=O)C1C2COc3cc(OC)ccc3C2N2C(=O)CN(Cc3ccccc3)C(=O)[C@@]12C (stereo partly drawn)	2	1	nt	nt	nt	nt
COC(=O)C1CC2CCC(O)CC2N1Cc1ccccc1OC(=O)c1cccs1 (stereo not drawn)	2	0	nt	nt	nt	nt
O=[N+]([O-])c1ccc(OCc2cn(C(CO)c3ccccc3)nn2)c(Br)c1 (stereo not drawn)	11	12	nt	nt	nt	nt
O=[N+]([O-])c1ccccc1N/N=C\c1ccccc1Cl	nt	nt	4	-129	-1	72*
CC(C)CC(NC(=O)c1nc[nH]c1C(=O)NC(c1ccccc1)c1ccccc1)C(=O)OC(C)(C)C (stereo not drawn)	-5	1	nt	nt	nt	nt
O=C(/C(N=Nc1cccc(C(F)(F)F)c1)=C(/O)c1cccs1)C(F)(F)F	81	85	-3	-57	195*	7
O=C(C=Cc1cccs1)N1CCC2(CC1)Oc1ccc(Cl)cc1C(=O)C21CC(c2cccnc2)=NO1 (stereo not drawn)	4	-25	nt	nt	nt	nt
Nc1ccc(Nc2ccccc2)c(S(=O)(=O)O)c1	nt	nt	4	nt	41*	22
CC(C(=O)N1CCc2ccccc21)N1CCN(S(=O)(=O)c2ccc(C(F)(F)F)cc2)CC1 (stereo not drawn)	-4	7	2	-26	4	nt
C[C@@]12C(=O)N(Cc3ccccc3)CC(=O)N1C1c3cc(Cl)ccc3OCC1C2c1ccccc1 (stereo partly drawn)	-1	8	nt	nt	nt	nt
CCN(CC)c1ccc(C=NNc2ccccc2)c(O)c1	2	33	nt	nt	nt	nt
CCN(CC)N=Nc1[nH]nc2nc(C)cc(C)c12	13	45	5	-8	45*	-10
O=C(NC(=S)Nc1cccnc1Cl)c1ccc(Cl)cc1	5	88*	2	-79	11	2
CCOc1ccccc1OCCN1CCC(Cc2ccccc2)CC1	3	-2	13	-14	-2	8
COC(=O)C(C)C1C[C@@]1(C)C(NC(=O)OCc1ccccc1)c1ccccc1 (stereo partly drawn)	5	-1	nt	nt	nt	nt
CCOc1ccc2nc(SCC(=O)N3c4ccccc4Sc4ccccc43)sc2c1	-3	26	8	-16	0	-6
COC(=O)C1=C(c2ccc(F)cc2OCc2ccccc2)CC2CCC1N2C(=O)NCCOc1ccccc1Cl (stereo not drawn)	-7	8	nt	nt	nt	nt
O=C(CSc1nnc(-c2ccncc2)o1)Nc1cc(F)ccc1F	-2	4	0	-80	0	nt
O=[N+]([O-])c1ccc(O)c(-c2nc(-c3ccccc3)c(-c3cccs3)[nH]2)c1	87*	85*	-3	-3	0	15
CC(C(=O)NCCCn1ccnc1)(c1ccccc1)c1ccccc1	5	12	4	-21	0	-6
COc1ccc(C(=O)C(C#N)=NNc2cccc([N+](=O)[O-])c2)cc1	86*	87*	nt	nt	nt	nt
O=[N+]([O-])c1cc(C(F)(F)F)ccc1NCCc1c[nH]c2ccc(O)cc12	4	12	-18	-28	484*	-2
COc1ccc(-n2sc3ccc(F)cc3c2=O)cc1	nt	nt	2	-21	125*	nt
COC(=O)CC1=C(C(=O)OC)C2(C(=O)N(C)c3ccccc32)C(C#N)=C(N)O1 (stereo not drawn)	98*	98*	-4	-28	0	3
O=C(CN1C(=O)COc2ccccc21)N1CCN(c2ccccc2F)CC1	-2	-1	6	-14	83*	-7
COP(=O)(OC)c1nc(-c2cccc3ccccc23)oc1N1CCCCC1	4	-4	30	-38	-2	-5
COc1cccc(OC)c1C(=O)OCC(=O)Nc1cccnc1Cl	-1	2	0	-1	58*	-2
O=C1Nc2ccc(Br)cc2C12NNc1ccccc1O2 (stereo not drawn)	85	97*	-58	-65	2	-17
CCn1c(=O)c(-c2cc(=O)[nH][nH]2)c(O)c2ccccc21	1	2	9	-17	97*	-6
